Inconclusive results are not listed. Unmarked numbers belong to inactive results. Active and inactive are the calls of the source. Calls follow the shape of the dose curve; as a rule, active = well fitted inhibition curve with a large enough effect; inconclusive = small, poorly fitted or top-dose-only effect, or effect the other way; inactive = flat fitted curve, though single readings scatter.
Target: Ubiquitin carboxyl-terminal hydrolase 2 (Homo sapiens) (UniProt O75604)
Assay: Ub-rhodamine 110 based assay for inhibitors Ubiquitin-specific Protease USP2a; also: nearly all actives have a fitted effect of over 50% in size
Conditions: USP2a Ub-rhodamine110 cleavage, fluorescence; series mostly up to 38.3 µM; activity change, negative = inhibition: at the top concentration
In short: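 5 nM USP2a preincubated with compounds for 30 min at RT in 20 mM Tris-HCl pH 8.0, 2 mM CaCl2, 2 mM beta-mercaptoethanol, 0.05% CHAPS. Cleavage of 150 nM Ub-rhodamine 110 read kinetically (Ex 485/Em 531) for 7 min.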
% is scaled to controls: 0 for no effect and ±100 for the full control effect; potency is read from the fitted curve at half-maximal effect.

Chain of Ubiquitin carboxyl-terminal hydrolase 2 (Homo sapiens) (O75604 whole entry, looked up): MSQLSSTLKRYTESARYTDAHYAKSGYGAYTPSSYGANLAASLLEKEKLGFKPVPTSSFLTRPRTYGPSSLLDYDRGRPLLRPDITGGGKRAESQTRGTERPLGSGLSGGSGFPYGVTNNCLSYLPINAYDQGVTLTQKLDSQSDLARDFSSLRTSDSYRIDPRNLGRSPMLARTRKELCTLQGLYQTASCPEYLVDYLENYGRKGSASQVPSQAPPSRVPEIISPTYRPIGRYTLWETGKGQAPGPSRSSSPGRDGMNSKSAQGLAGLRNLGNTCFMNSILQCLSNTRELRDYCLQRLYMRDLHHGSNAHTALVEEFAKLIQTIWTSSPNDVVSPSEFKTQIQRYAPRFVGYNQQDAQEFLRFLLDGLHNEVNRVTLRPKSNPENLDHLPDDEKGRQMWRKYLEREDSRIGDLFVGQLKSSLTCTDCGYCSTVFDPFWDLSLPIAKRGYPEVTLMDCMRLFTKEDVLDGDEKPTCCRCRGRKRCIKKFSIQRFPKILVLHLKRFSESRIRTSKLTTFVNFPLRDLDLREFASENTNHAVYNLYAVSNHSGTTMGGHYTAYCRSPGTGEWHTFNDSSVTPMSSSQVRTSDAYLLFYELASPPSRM

| SMILES | activity change, negative = inhibition [%] | Potency |
| --- | --- | --- |
| CN(C)c1cccc(C(=O)NNC(=O)C23CC4CC(CC(C4)C2)C3)c1 | 0.556 | – |
| O=C(O)/C=C/c1ccc(S(=O)(=O)Nc2ccccc2C(=O)Nc2ccc(F)cc2)cc1 | -20.3 | – |
| C=CCn1c(N)c(C(=O)NCc2cccnc2)sc1=S | 4.72 | – |
| O=C(CSc1ncn[nH]1)Nc1ccc(Br)cc1F | 2.25 | – |
| C=C(CCC(=O)c1ccccc1)C(=O)c1ccccc1 | -13.8 | – |
| O=C(Nc1ccc(N2CCCC2)cc1)c1ccc(Br)cc1 | – | 8.91 µM (active) |
| NC1=NC2(CCC(c3ccccc3)CC2)n2c(nc3ccccc32)N1 (configuration not stated) | -18.1 | – |
| Cc1cc(Cl)ccc1NC(=S)NCCCN1CCCC1=O | 3.42 | – |
| O=C1Nc2ccc(S(=O)(=O)N3CCCCCC3)c3cccc1c23 | -11.5 | – |
| COc1ccccc1C(=O)N1CCN=C1SC | 4.99 | – |
| CCN(C[C@H]1N[C@@](CC)(C(=O)OC)[C@H]2C(=O)N(Cc3ccccc3)C(=O)[C@@H]12)C(=O)Nc1ccc(C)cc1 | -4.79 | – |
| Cc1ccc(S(=O)(=O)Nc2cc(C)c(O)c(S(=O)(=O)c3ccc(C)cc3)c2)cc1 | -10.6 | – |
| CCOC(=O)c1c(NC(C)=O)sc2c1CCCNC2=O | -1.65 | – |
| CCC(C(=O)Nc1nnc(-c2ccco2)s1)c1ccccc1 (configuration not stated) | -13.1 | – |
| COc1ccc(-n2c(=S)[nH]c3cc(C(=O)Nc4cc(OC)c(OC)c(OC)c4)ccc3c2=O)c(OC)c1 | -15.9 | – |
| CCC(CO)Oc1cc(NCc2cccc(C)c2)c2ncn(C(C)C)c2c1 (configuration not stated) | -5.97 | – |
| Cc1ccc(C)c(S(=O)(=O)c2c(N)n(/N=C/c3ccco3)c3nc4ccccc4nc23)c1 | -23.7 | – |
| O=C1c2ccccc2CCC12N=NCC2c1ccc(Br)cc1 (configuration not stated) | -8.46 | – |
| O=C(NCCOC(=O)c1ccccc1C(=O)OCCNC(=O)c1cccnc1)c1cccnc1 | -1.61 | – |
| CC(C)(C)C1CCc2nc(NC(=O)Cc3cn4ccsc4n3)sc2C1 (configuration not stated) | -15.6 | – |
| CCO[C@H]1OC(C(=O)N2CCCCCCC2)=C[C@@H](c2ccc(C(F)(F)F)cc2)[C@@H]1CCCO | -6.95 | – |
| COc1cccc(C(=O)NC(C)c2ccc(-c3ccccc3)cc2)c1OC (configuration not stated) | -7.15 | – |

Source: PubChem BioAssay AID493170 (National Center for Advancing Translational Sciences (NCATS), 2011)
